# High-throughput results from PubChem BioAssay.
# Mdm2 MdmX PPI = inhibitors of human Mdm2-MdmX association, primary screen, cell-based, luminescence, split luciferase, SaOS-2, uHTS; SaOS-2 split-luciferase Mdm2/MdmX complementation; Protein Mdm4 (Homo sapiens) + E3 ubiquitin-protein ligase Mdm2 (Homo sapiens), …; 330,000 compounds, 3% hits; inhibition, % at 8 µM;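 active = inhibition of at least 50% at 8 µM in the primary screen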
# Calb FLC = C. albicans growth inhibition with fluconazole, primary screen, CaCi-2 strain, Alamar Blue fluorescence | 300,000 compounds, 0.57% hits | C. albicans CaCi-2 (fluconazole-resistant clinical isolate) + fluconazole, 48 h | growth inhibition, % (test concentration not listed) | AID 1979, 2009;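 active = growth inhibition above about 58% in most replicates, limit read from the data, passing the limit was not always enough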;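 also: all wells also contain fluconazole at 8 µg/ml as a sub-toxic cotreatment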
# MPTP inh = mitochondrial permeability transition pore inhibitors, primary screen, biochemical, isolated mouse mitochondria, absorbance; Ca2+ swelling absorbance, 30 min; inhibition, % at 10 µM; 360,000 compounds, 1.4% hits; AID 602449, 2012;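 active = inhibition of 50% or more, scaled per plate between neutral and stimulator controls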
# Beta cell apopt = inhibitors of cytokine-induced beta cell apoptosis, primary screen, luminescence | INS-1E cytokine-induced death, ATP luminescence, 48 h; percent of positive-control rescue, neutral wells zero | protection from apoptosis, % (concentration not given with the values) | 300,000 compounds, 0.8% hits | AID 435005, 2010;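 active = Every replicate reaches about 75%, or at least half do and their mean reaches it too, limit read from the data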;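 also: higher means more ATP so stronger rescue from cytokine killing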
# CSC inhib = cancer stem cell viability inhibitors, primary screen, luminescence; cancer stem cell-like cells viability; inhibition, % at 7.5 µM; 300,000 compounds, 1.1% hits; AID 2717, 2010; in the data active = inhibition above about 75%; tested in HMLE shEcad cells
# Mdm2 MdmX conf = Mdm2-MdmX complex disruptors, retested hits, confirmation, luminescence, single concentration; shares compounds with Mdm2 MdmX PPI; Mdm2-MdmX binding, luminescent assay; inhibition, % at 8 µM; 10,000 compounds, 55% hits; AID 489028, 2010; in the data active = inhibition above about 40%
# Full FLuc ctr = full-length luciferase signal inhibition, confirmation, counter-screen for Mdm2/MdmX interaction inhibitor project, cell-based, single concentration, SaOS-2. shares compounds with Mdm2 MdmX PPI. SaOS-2 full-length luciferase counterscreen, luminescence. inhibition, % at 8 µM. 6,200 compounds, 77% hits. AID 504607, 2011;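 active = mean inhibition at 8 µM reaching about 37%, which flags the compound as non-specific, limit read from the data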;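 also: p53-null SaOS-2 cells with luciferase driven by a doxycycline-inducible promoter; compound on cells about two nights before reading with doxycycline added after day one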
# Rh123 counter = fluorescence retest of MPTP screen hits in isolated mitochondria, single concentration; shares compounds with MPTP inh; membrane potential, Rhodamine 123 fluorescence; inhibition, % at 10 µM; 5,000 compounds, 78% hits; AID 624504, 2012; in the data active = inhibition above about 22%
# MPTP swell DR = mitochondrial permeability transition pore inhibitors, dose response, biochemical, absorbance, uHTS hits | IC50, µM | 780 compounds, 58% hits | isolated mitochondria swelling | shares compounds with MPTP inh; in the data active = IC50 below about 20 µM
# MPTP cs DR = fluorescent counter-screen in isolated mitochondria, dose response, counter-screen for MPTP inhibitor project, biochemical, fluorescence, uHTS hits; shares compounds with MPTP inh; isolated mitochondria counterscreen, fluorescence read-out; IC50, µM; 780 compounds, 49% hits; AID 651564, 2012; in the data active = IC50 below about 80 µM
# A number is an active result; i = inactive; ? = inconclusive; nt = no result shown. An excerpt weighted towards active compounds, which were near 4.8% of everything screened.
SMILES,Mdm2 MdmX PPI,Calb FLC,MPTP inh,Beta cell apopt,CSC inhib,Mdm2 MdmX conf,Full FLuc ctr,Rh123 counter,others
CN(C)c1ccc(CN2CCC(C(=O)NC(c3ccc(Cl)cc3)c3cnccn3)CC2)cc1 (stereo not given),nt,nt,i,nt,nt,nt,nt,nt,
S=c1nc(NCCc2ccccc2Cl)c2ccccc2[nH]1,i,i,i,i,i,nt,nt,nt,
NNc1nc2sc3c(c2c(=O)n1Cc1ccccc1)CCC3,i,i,i,i,i,nt,nt,nt,
CC(C)(C)c1ccc(OCCCC(=O)NNC(=O)c2ccccc2O)cc1,58,81,69,nt,i,66,45,82,
CCOc1ccc2c(C)nc(NC3=NC(C)(C)C=C(C)N3)nc2c1,50.4,i,58.7,i,i,i,nt,i,MPTP swell DR=i;MPTP cs DR=7.66
N#C/C(=N\Nc1cccc(C(F)(F)F)c1)C(=O)c1ccsc1,78,i,84,i,i,63,67,57,
CC(C)N1CCc2c(sc(NC(=O)c3cc(-c4cccs4)nc4ccccc34)c2C(N)=O)C1,73,i,83,i,?,i,nt,i,
O=C(CC[C@H]1O[C@@H](n2cnc3c(NC(=O)c4ccccc4)ncnc32)[C@H](O)[C@@H]1O)N[C@@H](CO)c1ccccc1,nt,nt,i,nt,nt,nt,nt,nt,
O=C(NNC(=O)c1ccncc1)Nc1ccccc1,i,i,i,i,i,nt,nt,nt,
Cc1cc(F)ccc1S(=O)(=O)Nc1ccccc1C(=O)Nc1ccccc1-c1nc2ccccc2[nH]1,96,?,72,116,79,92,51,69,
Cc1ccc(S(=O)(=O)c2nnn3c2nc(Nc2cccc(C)c2)c2ccccc23)cc1,53.9,?,64.8,nt,i,i,nt,24.8,
Cc1cc(C2=NNC(=Nc3ccccc3)SC2)c(C)n1C,i,i,i,i,i,nt,nt,nt,
CC[C@H](C)C1OC(=O)[C@@H](C)[C@@H](CC)NC(=O)[C@H](C)N(C)C(=O)C(C)(C)C(=O)C(C)NC(=O)[C@H](Cc2ccc(OC)cc2)N(C)C(=O)[C@H](C(C)C)N(C)C(=O)CNC(=O)[C@H](CC(C)C)N(C)C(=O)CNC1=O (stereo not given in full),nt,nt,i,nt,nt,nt,nt,nt,
CCOC(=O)C1CCN(c2cc3c(cc2NC(=O)c2ccccc2)n(C)c(=O)n3C)CC1,i,i,i,i,i,nt,nt,nt,
CCN(CC)CCCNc1ccc(-c2nnc(-c3ccc(OCC(C)C)cc3)o2)cn1,100.4,i,90.8,i,103.1,87.7,i,i,
CCn1c2ccccc2c2cc(CNCc3ccc(OC)cc3OC)ccc21,100.3,?,73.2,i,i,59.9,53.7,37.1,
CCCCN(C(=O)CN1C(=O)C2CCCCC2C1=O)c1c(N)n(CCC)c(=O)[nH]c1=O (stereo not given),i,i,i,i,nt,nt,nt,nt,
CCOc1ccc(NC(=O)CN2CC(c3ccccc3)CC2=O)cc1 (stereo not given),i,i,i,i,i,nt,nt,nt,
Cc1ccc(Cn2c(O)c(N=NC(=S)Nc3ccccc3F)c3cc(S(=O)(=O)N4CCOCC4)ccc32)cc1,nt,i,i,nt,nt,nt,nt,nt,
CNC[C@@H](Cc1ccccc1)NC[C@@H](CC1CCCCC1)NCCCc1ccccc1,98,79,72,110,111,100,52,i,
CC(C)C[C@H]1CN(CCCC[C@@H]2CNC(=O)C(=O)N2Cc2ccccc2)C(=O)C(=O)N1CCc1ccccc1,nt,nt,i,nt,nt,nt,nt,nt,
O=C(CCl)Nc1ccccc1C(=O)Nc1ccc2c(c1)OCO2,i,i,i,i,i,nt,nt,nt,
CN(c1ccccc1)S(=O)(=O)c1ccc(C(=O)Nc2nnc(C3CC3)o2)cc1,i,i,i,i,i,nt,nt,nt,
CNC(=O)CC1C(=O)N(c2ccc(OC)cc2)C(=S)N1NC(=O)c1cccc(F)c1 (stereo not given),i,i,i,i,i,nt,nt,nt,
O=C(NNc1ccccc1[N+](=O)[O-])Nc1ccc(Cl)c(Cl)c1,86.7,i,101.7,i,i,79.8,40.5,84.2,
SMILES,Mdm2 MdmX PPI,Calb FLC,MPTP inh,Beta cell apopt,CSC inhib,Mdm2 MdmX conf,Full FLuc ctr,Rh123 counter,others
O=C(Nc1ccc2c(c1)OCO2)Nc1ccc(Cl)cc1Cl,i,i,83.4,nt,i,nt,nt,94.3,
COc1ccc(OC)c(/C=C/C(=O)N2CCCc3ccccc32)c1,i,i,i,i,i,nt,nt,nt,
S=C(Nc1cccnc1)NC1CCCCCCC1,i,i,i,i,i,nt,nt,nt,
COc1ccc(-c2csc(/C(C#N)=C\c3ccc(O)c([N+](=O)[O-])c3)n2)cc1OC,53.2,i,98.9,i,i,47.3,62.0,49.8,
O=C(Nc1ccc(Cl)c([N+](=O)[O-])c1)C(Sc1ccccc1)c1ccccc1 (stereo not given),88.2,i,105.2,i,i,82.2,i,80.3,
CN(C)c1ccc(N=Nc2nc3ccccc3n2C)cc1,59.6,i,66.2,i,i,49.5,46.2,i,
COCCN1CCCC(CNCc2cn(C)nc2-c2ccc(Oc3ccccc3)cc2)C1 (stereo not given),71.3,i,90.7,i,i,60.3,50.0,i,MPTP swell DR=4.75;MPTP cs DR=i
CN1CCN(c2cc3c(c4c2[nH]c2ccccc24)C(=O)CC(C)(C)C3)CC1,57,101,84,nt,i,i,nt,i,
O=C(Nc1nc2ccccc2s1)c1ccccc1,i,i,i,i,i,nt,nt,nt,
CCN(CC)S(=O)(=O)c1cc([N+](=O)[O-])ccc1NNC(=O)Nc1ccc(Cl)c(Cl)c1,91.0,i,101.6,113.2,i,93.0,52.5,76.0,
O=C1C=C(OCCCl)CC(c2cccc(Cl)c2)O1 (stereo not given),nt,nt,i,nt,nt,nt,nt,nt,
CCOc1ccc2nc(NC3=NC(C)(C)C=C(C)N3)nc(C)c2c1,71.6,i,86.2,i,i,i,nt,85.0,
CNC(=O)c1cc(Oc2ccc(NC(=O)Nc3ccc(Cl)c(C(F)(F)F)c3)cc2)ccn1,97.1,nt,56.6,nt,124.1,88.7,52.2,46.1,
O=C(Nc1ccc(N2CCN(C(=O)c3ccccc3)CC2)c(Cl)c1)c1ccco1,i,i,i,i,i,nt,nt,nt,
OC(c1cc(C(F)(F)F)nc2c(C(F)(F)F)cccc12)C1CCCCN1 (stereo not given),100.4,nt,91.9,i,i,88.7,i,i,
CCOC(=O)[C@]12CCC=C1N(Cc1ccc(Cl)cc1Cl)C(=O)[C@H](CC(=O)NCc1cccs1)C2,nt,nt,i,nt,nt,nt,nt,nt,
COc1ccc(NS(=O)(=O)c2ccc(-c3cnc(C4CC4)o3)cc2)cc1OC,57.1,i,91.5,92.5,i,55.7,47.2,92.5,
O=C(Cc1c(F)c(F)c(F)c(F)c1F)Nc1nc(-c2ccccc2)cs1,57,i,54,i,83,i,84,92,
Cc1cc(C(=O)N2CCCC2(C)C(=O)NCC(C)C)nn1C(C)(C)C (stereo not given),nt,nt,i,nt,nt,nt,nt,nt,
Cc1cc(C(=O)CSc2nc3ccccc3c(=O)n2C)c(C)n1Cc1ccc2c(c1)OCO2,63.4,i,96.8,99.4,i,i,nt,93.8,
